Source: PubChem BioAssay (The Scripps Research Institute Molecular Screening Center)
Only some compounds are listed: those with a hit (about 5.7% of all), similar ones and a draw of the others.
hcDAF-12 act – H. contortus DAF-12 nuclear receptor activators, primary screen, cell-based, luminescence, HEK293, lit1-tk-luc reporter | HEK293 hcDAF-12 lit1-tk-luc reporter; 0% DMSO, 100% Δ7-dafachronic acid | activation, % at 6.8 µM | hit rate 1.4% among 370,000;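 active = activation above the mean of all tested compounds plus 3 SD, cut at about 5.5% in these data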
DAX1 inh-1 – DAX1 (NR0B1) inhibitors, primary screen, cell-based, HEK293, Gal4-DAX1, luciferase luminescence; Nuclear receptor subfamily 0 group B member 1 (Homo sapiens), P51843; HEK293 Gal4-DAX1 luciferase reporter; inhibition, % at 6.75 µM; hit rate 0.99% among 340,000;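 active = inhibition above the mean over all tested compounds plus 3 SD, cut at about 4.2% in these data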;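 note: inhibition shows as a rise in luminescence from relieved DAX1 repression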
DAX1 inh-2 – DAX1 (NR0B1) inhibitors on StAR promoter, primary screen, cell-based, luminescence, SF-1 (NR5A1), full-length DAX-1 | HEK293T StAR-luciferase reporter, SF-1/DAX-1 repression relief | inhibition, % at 6.8 µM | hit rate 1.1% among 370,000;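 active = inhibition above the mean over all tested compounds plus 3 SD, cut at about 3.6% in these data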;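 note: higher inhibition means more luminescence from relief of DAX-1 repression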
ssDAF12 agonist – S. stercoralis DAF-12 nuclear receptor activators, primary screen, cell-based, luminescence, HEK293, GRIP1 co-expression, lit1-tk-luc; Nuclear hormone receptor DAF-12 (Strongyloides stercoralis); HEK293 ssDAF-12/GRIP1 lit1-tk-luc reporter; % of 3 µM dafachronic acid response; activation, % at 6.8 µM; hit rate 1% among 370,000; AID 652126, 2013;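 active = activation above the mean over all tested compounds plus 3 SD, cut at about 0.9% in these data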
AHR activator – AHR activators, primary screen, cell-based, luminescence, luciferase reporter, human. Aryl hydrocarbon receptor (Homo sapiens), P35869. hit rate 2.5% among 320,000. activation, % at 5 µM. AHR-responsive luciferase reporter cells; in the data active = activation above about 47%
hgDAF12 agonist – H. glycines DAF-12 receptor agonists, primary screen, cell-based, luminescence, HEK293, GAL4 fusion, UAS-luciferase; AID 687014, 2013; hit rate 1.8% among 370,000; activation, % at 6.8 µM; Nuclear hormone receptor DAF-12 (Heterodera glycines), GAL4 fusion; HEK293 GAL4-hgDAF12 UAS-luciferase reporter, agonist luminescence; normalized to butyrate control;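 active = activation above a cutoff set at the mean of all screened compounds plus 3 SD, cut at about 10% in these data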
DAX1 conf – DAX1 (NR0B1) inhibitors relieving SF-1 repression, confirmation, cell-based, luminescence, HEK293T, full-length DAX-1, SF-1 activated StAR promoter; HEK293T StAR-promoter luciferase reporter, SF-1/DAX-1 repression; hit rate 87% among 2,400; inhibition, % at 6.8 µM; shares compounds with DAX1 inh-2;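 active = inhibition above the average of every tested compound plus 3 SD, cut at about 3.8% in these data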
Target sequence (P51843 whole entry, looked up): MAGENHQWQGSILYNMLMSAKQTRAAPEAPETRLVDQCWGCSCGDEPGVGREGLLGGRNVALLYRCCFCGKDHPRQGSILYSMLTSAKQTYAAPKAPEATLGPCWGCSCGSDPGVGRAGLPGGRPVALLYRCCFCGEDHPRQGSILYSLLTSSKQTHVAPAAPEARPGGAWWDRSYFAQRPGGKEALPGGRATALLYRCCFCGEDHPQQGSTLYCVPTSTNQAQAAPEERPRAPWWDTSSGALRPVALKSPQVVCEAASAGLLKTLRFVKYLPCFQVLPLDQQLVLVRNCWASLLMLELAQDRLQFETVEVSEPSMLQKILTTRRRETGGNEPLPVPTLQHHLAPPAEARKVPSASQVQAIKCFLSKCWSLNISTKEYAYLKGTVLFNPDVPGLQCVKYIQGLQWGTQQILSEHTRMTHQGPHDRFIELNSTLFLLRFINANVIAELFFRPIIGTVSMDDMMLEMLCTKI
SF1 mutant ctr – StAR reporter signal changes without DAX1, counter-screen for DAX1 inhibitor project, cell-based, luminescence, AF-2 mutant SF-1, transactivation. shares compounds with DAX1 inh-2. HEK293 StAR-luciferase, SF-1 AF2 mutant. inhibition, % at 6.8 µM. hit rate 78% among 2,400;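 active = inhibition above the mean of all tested compounds plus 3 SD, cut at about 3% in these data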
Numbers stand for hits; 0 = inactive; - = no result shown.

SMILES	hcDAF-12 act	DAX1 inh-1	DAX1 inh-2	ssDAF12 agonist	AHR activator	hgDAF12 agonist	DAX1 conf	SF1 mutant ctr
CCCCn1c(=NC(=O)c2ccco2)c(C(=O)OCC)cc2c(=O)n3ccccc3nc21	0	0	0	0	0	0	-	-
Cc1cc(C(=O)N2CCN(c3ccc(C(F)(F)F)cn3)CC2)c(C)o1	0	0	0	0	0	0	-	-
COCC(=O)N/N=C\c1cccc(OC)c1OC/C=C/c1ccccc1	0	0	0	0	-	0	-	-
Cc1ccc(NC(=O)CN(C)S(=O)(=O)c2ccc3c(c2)n(C)c(=O)c(=O)n3C)c(C)c1	0	0	0	0	0	0	-	-
Cc1cnc(NC(=O)c2ccc3ncsc3c2)s1	0	0	13	0	-	13	15	6.7
Cc1c(/C=N/NC(=O)c2cccnc2)c2ccccc2n1Cc1ccccc1	0	-	0	0	0	0	-	-
COc1cc(C(=O)N/N=C(\C)c2ccc(NC(=O)Cc3ccccc3)cc2)ccc1O	0	0	6.9	1.1	-	0	6.2	4.2
Cn1cnc2cc(NC(=O)c3ccc(Cl)cc3)ccc21	0	0	6.6	0	0	12	14	6.4
CCOc1ccc(NC(=O)c2ccco2)cc1S(=O)(=O)N1CCCC1	0	0	5.1	0	0	0	0	0
Cc1cccc(C)c1-n1nnnc1C(c1ccccc1OC(F)(F)F)N1CCN(C/C=C/c2ccccc2)CC1 (centres undefined)	0	-	4.7	0	-	0	0	0
Cc1ccc(NC(=O)CCn2c(=S)oc3ccccc32)cc1	0	0	0	0	0	0	-	-
COc1ccc(C=C2CCc3ccccc3C2=O)cc1	0	-	6.6	0	-	0	7.2	0
COc1ccccc1-c1cc(C(=O)NC(C)C)no1	0	0	0	0	0	0	-	-
Cc1cccc(-c2ccc(O)cc2CN2CCN(c3ncc(Cc4ccccc4)cn3)CC2)c1	0	-	0	0	-	0	-	-
COc1ccc(-c2csc(NC(CO)c3nc4ccccc4n3CCOCCO)n2)cc1 (centres undefined)	0	0	0	0	0	0	-	-
Cc1ccccc1NC(=O)CN1CCC(C(=O)c2ccc3c(c2)OCCO3)CC1	0	0	0	0	0	0	-	-
Cc1cc(C)n2nc(C(=O)Nc3ccc4c(c3)OCCO4)nc2n1	0	0	6.0	0	0	0	5.6	0
COc1ccc(/C=N/Nc2ncccc2[N+](=O)[O-])c(OC)c1	0	0	5.0	0	0	0	15	8.9
CCOc1cc(C2C(C(=O)OC)=C(C)N=C3SC(C)C(=O)N32)ccc1OC(C)=O (centres undefined)	0	0	0	0	0	0	-	-
Cc1cccc(C(=O)Nc2nnc(SCC(=O)NCc3ccco3)s2)c1	0	0	5.6	0	0	0	0	0
C=CCN(C(=O)c1oc2c(Cl)cc(C)cc2c1C)C1CCS(=O)(=O)C1 (centres undefined)	0	0	5.2	0	0	0	6.1	4.0
CC(=O)N1C=CN(C(C)=O)C(c2cn(C)c3ccccc23)C1c1cn(C)c2ccccc12 (centres undefined)	0	0	0	0	0	0	-	-
Nc1c(C(=O)Nc2ccc3c(c2)OCCO3)nnn1Cc1cccc(Br)c1	0	0	9.3	0	0	0	9.0	5.9
O=C(NCCC1=CCCCC1)c1ccc([N+](=O)[O-])cc1	0	0	4.6	0	0	13	13	7.2
Cc1ccc(NC(=O)/C(=C\c2cccc(Br)c2)NC(=O)c2ccco2)cc1	0	0	0	0	0	0	-	-
SMILES	hcDAF-12 act	DAX1 inh-1	DAX1 inh-2	ssDAF12 agonist	AHR activator	hgDAF12 agonist	DAX1 conf	SF1 mutant ctr
COc1cc2c(cc1NC(=O)CN1CCN(S(=O)(=O)c3ccc(C)cc3)CC1)oc1ccccc12	0	0	0	0	0	0	-	-
O=C(NCCc1ccc(F)cc1)c1ccc([N+](=O)[O-])cc1	0	0	6.7	0	0	0	7.3	3.9
CC12CCC(=O)N1C(C(=O)NNC(=O)c1ccc(Br)cc1)CS2 (centres undefined)	0	0	5.5	0	0	0	0	0
O=S1(=O)CC(N2CC=CC2)CN1Cc1cn(Cc2ccc(F)cc2)nn1 (centres undefined)	0	-	5.2	0	-	0	0	0
O=C(CSc1nnc(-c2cccs2)o1)c1ccc(F)cc1	0	-	0	0	-	0	-	-
O=C(COC(=O)c1ccccc1-n1cnnn1)c1ccc(F)cc1	0	0	7.7	0	0	0	7.5	5.6
COc1ccc(Nc2nc(-c3cccs3)cs2)cc1	16	-	7.1	3.8	49	18	19	11
CC(=O)Nc1ccc(C(=O)NNC(=O)c2ccccc2-n2cccc2)cc1	0	0	0	0	0	0	-	-
COc1cccc(C(=O)Nc2nnc(SCC(=O)Nc3ccc(NC(C)=O)cc3)s2)c1	5.6	0	10	0	0	0	9.1	6.6
CCc1nnc(NC(=O)c2cccc(C(=O)Nc3nnc(CC)s3)n2)s1	0	0	0	0	0	0	-	-
CC(=O)c1cccc(NC(=O)/C(=C\c2ccco2)NC(=O)c2ccco2)c1	0	0	4.9	0	0	0	0	0
C=CCNc1nc(NCc2ccc(NC(C)=O)cc2)c2sc(-c3ccccc3)cc2n1	0	-	6.4	2.0	-	12	7.8	5.7
Cc1cc(C(=O)CSc2nc(N)cc(N)n2)c(C)n1-c1cccc(C(F)(F)F)c1	0	0	0	0	0	0	-	-
Cc1ccccc1OCC(=O)Nc1nnc(C2CC2)s1	0	0	0	0	0	0	-	-
O=C(Nc1ccc(CN2CCOCC2)cc1)c1ccc(-c2cccc(Cl)c2)o1	0	0	0	0	0	0	-	-
Cc1ccc(NC(=O)Nc2cccs2)nc1	0	0	0	0	0	0	-	-
